What all share (assay): DAPPL (digital affinity profiling via proximity ligation, sequencing); 10 mM Tris-HCl pH 7.5, 50 mM NaCl, 1 mM DTT, 4% glycerol, room temperature, 30 min; GST-TFs on glutathione beads, 16-mer random dsDNA library, 0.1% formaldehyde crosslink after washing; high values mean tight binding
In one test the target is T1, FEV (Homo sapiens, UniProt Q99581 1-238).
T1 sequence: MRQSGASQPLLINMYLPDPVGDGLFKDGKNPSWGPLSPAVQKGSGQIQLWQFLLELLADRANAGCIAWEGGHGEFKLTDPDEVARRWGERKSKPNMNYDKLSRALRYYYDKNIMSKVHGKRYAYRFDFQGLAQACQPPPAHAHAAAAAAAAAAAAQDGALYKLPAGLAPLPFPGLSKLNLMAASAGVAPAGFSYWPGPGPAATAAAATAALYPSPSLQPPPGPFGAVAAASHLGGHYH
As to conditions: protein: recombinant; tags: N-terminal GST; dsDNA, one strand shown. In a few lines:
(§1)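 Binding signal is defined as a hexamer's read frequency for one factor over its frequency for the tag-only sample. To obtain reads, GST-fused human transcription factors were expressed in yeast, captured on glutathione beads, barcoded with DNA and pooled with that sample. Pools met 200 nmole of a 16-mer random double-stranded DNA library in Tris/NaCl/DTT/glycerol buffer for 30 min at room temperature before washing, 0.1% formaldehyde crosslinking, proximity ligation (BsaI/T4 ligase, 1 h, 37 °C), PCR and Illumina NextSeq500 sequencing.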

For a further test, the target named is ETV5 (Homo sapiens, UniProt P41161 1-510). Particulars: protein: recombinant; tags: N-terminal GST; dsDNA, one strand shown. In a few lines: as §1
Another test addresses HSF1 (Homo sapiens, UniProt Q00613 1-529). As to conditions: protein: recombinant; tags: N-terminal GST; chain copies: 3; dsDNA, one strand shown. In a few lines:
as §1

The next test deals with T2, SPIC (Homo sapiens, UniProt Q8N5J4 1-248).
T2 sequence: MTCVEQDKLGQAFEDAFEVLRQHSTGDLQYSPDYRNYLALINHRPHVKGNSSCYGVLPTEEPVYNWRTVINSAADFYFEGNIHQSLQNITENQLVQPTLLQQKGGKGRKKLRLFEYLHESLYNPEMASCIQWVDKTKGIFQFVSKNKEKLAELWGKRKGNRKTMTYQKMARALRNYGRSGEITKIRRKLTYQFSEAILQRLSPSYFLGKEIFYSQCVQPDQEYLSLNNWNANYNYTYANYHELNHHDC
As to conditions: protein: recombinant; tags: N-terminal GST; dsDNA, one strand shown. In a few lines:
as §1

A further test concerns the target ELF4 (Homo sapiens, UniProt Q99607 1-663). As to conditions: protein: recombinant; tags: N-terminal GST; dsDNA, one strand shown. In a few lines:
as §1

A further test has as its target T3, ELK4 (Homo sapiens, UniProt P28324-2 1-405).
T3 sequence: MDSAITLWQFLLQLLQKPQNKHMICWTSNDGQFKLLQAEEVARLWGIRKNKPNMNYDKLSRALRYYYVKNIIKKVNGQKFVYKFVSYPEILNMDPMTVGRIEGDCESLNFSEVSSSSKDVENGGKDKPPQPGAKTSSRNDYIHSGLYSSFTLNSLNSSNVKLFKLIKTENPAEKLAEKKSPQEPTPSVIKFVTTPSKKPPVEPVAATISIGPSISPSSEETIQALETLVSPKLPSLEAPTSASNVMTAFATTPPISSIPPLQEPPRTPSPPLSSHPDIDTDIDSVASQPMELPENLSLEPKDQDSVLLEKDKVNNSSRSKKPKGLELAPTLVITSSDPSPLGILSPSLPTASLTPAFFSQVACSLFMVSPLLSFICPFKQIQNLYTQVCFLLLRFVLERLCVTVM
As to conditions: protein: recombinant; tags: N-terminal GST; dsDNA, one strand shown. In a few lines: as §1

In another test the target is T4, ETV2 (Homo sapiens, UniProt O00321 1-342).
T4 sequence: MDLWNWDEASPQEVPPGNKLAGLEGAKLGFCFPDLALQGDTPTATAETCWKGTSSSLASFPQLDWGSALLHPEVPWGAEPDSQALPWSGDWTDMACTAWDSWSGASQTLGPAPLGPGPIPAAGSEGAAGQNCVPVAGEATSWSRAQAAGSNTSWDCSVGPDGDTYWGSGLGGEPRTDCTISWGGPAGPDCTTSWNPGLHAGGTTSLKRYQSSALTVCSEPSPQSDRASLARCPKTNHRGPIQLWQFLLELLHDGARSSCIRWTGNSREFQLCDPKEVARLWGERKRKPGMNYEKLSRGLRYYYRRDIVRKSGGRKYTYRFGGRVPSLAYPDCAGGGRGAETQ
Particulars: protein: recombinant; tags: N-terminal GST; dsDNA, one strand shown. In a few lines: as §1

A further test has as its target T5, ELF3 (Homo sapiens, UniProt P78545 1-371).
T5 sequence: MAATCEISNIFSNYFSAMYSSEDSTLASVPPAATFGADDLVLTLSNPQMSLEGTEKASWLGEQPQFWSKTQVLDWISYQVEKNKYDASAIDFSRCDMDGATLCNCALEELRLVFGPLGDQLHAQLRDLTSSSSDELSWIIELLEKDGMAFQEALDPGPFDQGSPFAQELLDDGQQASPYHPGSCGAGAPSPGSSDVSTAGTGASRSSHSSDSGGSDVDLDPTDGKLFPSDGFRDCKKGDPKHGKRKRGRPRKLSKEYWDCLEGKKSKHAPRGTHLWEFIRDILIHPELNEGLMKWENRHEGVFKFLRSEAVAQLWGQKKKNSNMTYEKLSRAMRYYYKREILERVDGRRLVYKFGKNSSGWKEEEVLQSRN
As to conditions: protein: recombinant; tags: N-terminal GST; dsDNA, one strand shown. In short, it runs like this:
as §1

Another test addresses CRX (Homo sapiens, UniProt O43186 1-299). As to conditions: protein: recombinant; tags: N-terminal GST; dsDNA, one strand shown. In a few lines:
as §1

A further test addresses ETV1 (Homo sapiens, UniProt P50549 1-477). As to conditions: protein: recombinant; tags: N-terminal GST; dsDNA, one strand shown. In a few lines: as §1
For the next test, the target named is T6, ERF (Homo sapiens, UniProt P50548 1-548).
T6 sequence: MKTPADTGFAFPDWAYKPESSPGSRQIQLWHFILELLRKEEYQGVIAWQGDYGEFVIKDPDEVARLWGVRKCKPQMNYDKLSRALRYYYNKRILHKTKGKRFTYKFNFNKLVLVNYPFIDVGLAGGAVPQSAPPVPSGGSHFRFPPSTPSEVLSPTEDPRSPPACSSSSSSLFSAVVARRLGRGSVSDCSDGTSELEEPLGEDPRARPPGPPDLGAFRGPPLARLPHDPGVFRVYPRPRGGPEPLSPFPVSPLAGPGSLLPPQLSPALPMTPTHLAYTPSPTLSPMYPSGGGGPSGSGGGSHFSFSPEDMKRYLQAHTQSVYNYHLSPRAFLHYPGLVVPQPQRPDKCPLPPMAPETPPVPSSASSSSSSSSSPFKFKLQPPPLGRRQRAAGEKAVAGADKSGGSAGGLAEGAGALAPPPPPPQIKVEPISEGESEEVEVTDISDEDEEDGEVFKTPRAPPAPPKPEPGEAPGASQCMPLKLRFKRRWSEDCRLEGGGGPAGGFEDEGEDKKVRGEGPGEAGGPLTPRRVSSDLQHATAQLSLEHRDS
Particulars: protein: recombinant; tags: N-terminal GST; dsDNA, one strand shown. In a few lines: as §1

The next test concerns the target T7, ETV3L (Homo sapiens, UniProt Q6ZN32 1-361).
T7 sequence: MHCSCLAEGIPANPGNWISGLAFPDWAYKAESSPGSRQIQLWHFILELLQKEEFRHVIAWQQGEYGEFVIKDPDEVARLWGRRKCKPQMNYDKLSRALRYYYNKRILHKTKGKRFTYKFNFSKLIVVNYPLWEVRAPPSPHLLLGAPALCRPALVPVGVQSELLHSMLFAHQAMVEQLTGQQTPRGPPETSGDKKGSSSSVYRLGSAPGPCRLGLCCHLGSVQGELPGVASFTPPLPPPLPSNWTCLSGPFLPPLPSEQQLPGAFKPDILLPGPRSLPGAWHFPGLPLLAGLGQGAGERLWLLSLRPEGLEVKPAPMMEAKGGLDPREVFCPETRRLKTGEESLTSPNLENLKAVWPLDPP
Particulars: protein: recombinant; tags: N-terminal GST; dsDNA, one strand shown. In a few lines:
as §1

A further test has as its target T8, ETS2 (Homo sapiens, UniProt P15036 1-469).
T8 sequence: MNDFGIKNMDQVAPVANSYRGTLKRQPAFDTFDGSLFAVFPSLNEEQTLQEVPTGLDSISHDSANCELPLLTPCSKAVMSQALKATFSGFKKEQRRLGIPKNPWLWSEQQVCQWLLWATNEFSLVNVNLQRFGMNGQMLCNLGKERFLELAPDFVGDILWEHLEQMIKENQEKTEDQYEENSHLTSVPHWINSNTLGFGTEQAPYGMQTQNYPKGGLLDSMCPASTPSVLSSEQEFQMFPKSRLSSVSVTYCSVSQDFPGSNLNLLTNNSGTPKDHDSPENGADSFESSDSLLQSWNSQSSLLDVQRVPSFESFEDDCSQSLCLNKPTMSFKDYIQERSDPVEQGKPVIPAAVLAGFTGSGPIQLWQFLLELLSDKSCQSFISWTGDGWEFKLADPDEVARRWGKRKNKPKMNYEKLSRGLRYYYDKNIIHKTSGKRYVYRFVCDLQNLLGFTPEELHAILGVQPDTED
As to conditions: protein: recombinant; tags: N-terminal GST; dsDNA, one strand shown. In a few lines: as §1

Another test concerns the target T9, SPDEF (Homo sapiens, UniProt O95238 1-335).
T9 sequence: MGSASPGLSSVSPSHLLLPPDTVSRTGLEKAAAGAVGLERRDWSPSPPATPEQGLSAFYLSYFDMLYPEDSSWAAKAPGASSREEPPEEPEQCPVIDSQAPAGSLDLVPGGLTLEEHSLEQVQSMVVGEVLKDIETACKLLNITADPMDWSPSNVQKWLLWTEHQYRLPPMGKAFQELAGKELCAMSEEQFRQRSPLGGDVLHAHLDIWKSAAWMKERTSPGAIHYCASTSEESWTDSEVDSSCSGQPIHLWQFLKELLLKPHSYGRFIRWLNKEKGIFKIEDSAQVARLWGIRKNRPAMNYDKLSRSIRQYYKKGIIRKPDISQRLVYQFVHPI
Particulars: protein: recombinant; tags: N-terminal GST; dsDNA, one strand shown. In a few lines:
as §1

A further test deals with T10, ETV7 (Homo sapiens, UniProt Q9Y603 1-341).
T10 sequence: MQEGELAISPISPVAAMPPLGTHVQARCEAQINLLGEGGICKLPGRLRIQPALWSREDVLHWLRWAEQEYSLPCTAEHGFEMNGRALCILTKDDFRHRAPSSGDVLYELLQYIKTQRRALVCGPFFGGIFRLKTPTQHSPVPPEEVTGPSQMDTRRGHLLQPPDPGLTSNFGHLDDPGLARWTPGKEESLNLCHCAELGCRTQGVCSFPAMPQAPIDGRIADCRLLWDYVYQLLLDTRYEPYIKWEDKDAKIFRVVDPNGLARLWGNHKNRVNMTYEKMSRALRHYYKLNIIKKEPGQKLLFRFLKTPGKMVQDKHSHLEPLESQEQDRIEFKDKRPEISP
As to conditions: protein: recombinant; tags: N-terminal GST; dsDNA, one strand shown. In short, it runs like this:
as §1

The target in another test is T11, ELF5 (Homo sapiens, UniProt Q9UKW6-2 1-255).
T11 sequence: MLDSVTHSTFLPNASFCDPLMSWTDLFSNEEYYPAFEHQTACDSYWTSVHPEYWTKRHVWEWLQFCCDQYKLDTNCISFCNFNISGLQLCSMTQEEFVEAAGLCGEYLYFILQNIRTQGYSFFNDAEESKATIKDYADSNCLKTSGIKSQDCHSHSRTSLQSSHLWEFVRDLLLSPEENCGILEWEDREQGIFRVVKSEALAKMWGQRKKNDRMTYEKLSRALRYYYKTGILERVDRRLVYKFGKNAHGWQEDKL
Particulars: protein: recombinant; tags: N-terminal GST; dsDNA, one strand shown. In a few lines: as §1

For a further test, the target named is T12, ETV3 (Homo sapiens, UniProt P41162-2 1-143).
T12 sequence: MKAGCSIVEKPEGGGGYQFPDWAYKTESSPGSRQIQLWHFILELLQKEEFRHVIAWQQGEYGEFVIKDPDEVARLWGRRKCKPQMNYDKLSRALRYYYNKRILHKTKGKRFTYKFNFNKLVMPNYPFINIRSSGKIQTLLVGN
As to conditions: protein: recombinant; tags: N-terminal GST; dsDNA, one strand shown. In a few lines: as §1

In a further test the target is ETV6 (Homo sapiens, UniProt P41212 1-452). As to conditions: protein: recombinant; tags: N-terminal GST; dsDNA, one strand shown. In a few lines: as §1

The source of these data is article PMC7862700, “An all-to-all approach to the identification of sequence-specific readers for epigenetic DNA modifications on cytosine”.

Chain of ELF4 (Q99607 whole entry): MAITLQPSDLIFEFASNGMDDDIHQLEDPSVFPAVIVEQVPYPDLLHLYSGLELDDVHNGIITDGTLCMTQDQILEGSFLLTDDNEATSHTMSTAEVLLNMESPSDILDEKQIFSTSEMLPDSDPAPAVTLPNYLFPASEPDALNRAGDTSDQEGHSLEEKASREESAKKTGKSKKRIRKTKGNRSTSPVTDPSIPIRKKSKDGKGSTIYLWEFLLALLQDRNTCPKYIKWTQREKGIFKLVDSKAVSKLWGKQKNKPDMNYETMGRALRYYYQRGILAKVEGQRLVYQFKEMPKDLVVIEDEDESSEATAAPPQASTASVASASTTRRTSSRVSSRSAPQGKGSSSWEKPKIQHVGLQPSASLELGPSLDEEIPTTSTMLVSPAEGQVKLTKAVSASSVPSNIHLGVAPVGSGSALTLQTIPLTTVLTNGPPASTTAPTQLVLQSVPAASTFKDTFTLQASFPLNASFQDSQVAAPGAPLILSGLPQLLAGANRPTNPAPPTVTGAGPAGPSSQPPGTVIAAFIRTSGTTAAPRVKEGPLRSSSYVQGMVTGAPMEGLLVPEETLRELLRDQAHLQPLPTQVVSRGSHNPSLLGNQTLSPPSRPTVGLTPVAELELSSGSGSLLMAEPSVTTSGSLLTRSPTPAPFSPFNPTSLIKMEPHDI
Chain of ETV5 (P41161 whole entry): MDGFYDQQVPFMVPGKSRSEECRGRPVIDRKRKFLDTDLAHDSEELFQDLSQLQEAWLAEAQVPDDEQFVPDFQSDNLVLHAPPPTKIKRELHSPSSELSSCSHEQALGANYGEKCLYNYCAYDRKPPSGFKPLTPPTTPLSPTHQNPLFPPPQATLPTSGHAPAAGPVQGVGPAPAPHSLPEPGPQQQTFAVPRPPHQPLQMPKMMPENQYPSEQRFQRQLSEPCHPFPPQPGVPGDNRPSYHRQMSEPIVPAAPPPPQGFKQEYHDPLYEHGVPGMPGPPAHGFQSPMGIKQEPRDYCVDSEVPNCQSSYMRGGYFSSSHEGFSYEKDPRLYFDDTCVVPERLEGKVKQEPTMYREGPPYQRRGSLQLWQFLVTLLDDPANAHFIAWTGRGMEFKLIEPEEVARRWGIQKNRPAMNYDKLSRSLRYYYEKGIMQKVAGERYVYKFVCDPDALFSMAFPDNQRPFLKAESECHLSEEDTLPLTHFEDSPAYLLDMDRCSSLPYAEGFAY
Chain of ETV1 (P50549 whole entry): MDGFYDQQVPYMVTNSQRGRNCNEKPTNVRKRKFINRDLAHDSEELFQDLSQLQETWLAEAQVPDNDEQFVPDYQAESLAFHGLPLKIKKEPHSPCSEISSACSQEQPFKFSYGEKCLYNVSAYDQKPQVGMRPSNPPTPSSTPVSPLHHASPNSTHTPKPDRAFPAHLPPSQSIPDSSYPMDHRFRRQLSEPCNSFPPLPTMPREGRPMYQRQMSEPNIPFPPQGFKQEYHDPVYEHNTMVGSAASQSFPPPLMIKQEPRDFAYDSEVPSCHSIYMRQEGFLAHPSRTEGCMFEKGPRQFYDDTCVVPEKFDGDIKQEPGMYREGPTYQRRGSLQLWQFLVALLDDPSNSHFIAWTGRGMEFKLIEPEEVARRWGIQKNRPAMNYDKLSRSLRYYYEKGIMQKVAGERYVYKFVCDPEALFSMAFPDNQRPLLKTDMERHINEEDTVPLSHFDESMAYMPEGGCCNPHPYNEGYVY
Chain of CRX (O43186 whole entry): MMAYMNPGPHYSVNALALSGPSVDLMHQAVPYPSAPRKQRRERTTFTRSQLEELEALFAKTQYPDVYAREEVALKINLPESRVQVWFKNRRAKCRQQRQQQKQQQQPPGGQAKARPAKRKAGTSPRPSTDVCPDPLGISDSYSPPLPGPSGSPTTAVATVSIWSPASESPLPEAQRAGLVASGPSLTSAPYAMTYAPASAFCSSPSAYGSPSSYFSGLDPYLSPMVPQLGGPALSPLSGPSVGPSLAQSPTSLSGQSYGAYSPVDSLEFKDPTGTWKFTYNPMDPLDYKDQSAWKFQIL
Chain of HSF1 (Q00613 whole entry): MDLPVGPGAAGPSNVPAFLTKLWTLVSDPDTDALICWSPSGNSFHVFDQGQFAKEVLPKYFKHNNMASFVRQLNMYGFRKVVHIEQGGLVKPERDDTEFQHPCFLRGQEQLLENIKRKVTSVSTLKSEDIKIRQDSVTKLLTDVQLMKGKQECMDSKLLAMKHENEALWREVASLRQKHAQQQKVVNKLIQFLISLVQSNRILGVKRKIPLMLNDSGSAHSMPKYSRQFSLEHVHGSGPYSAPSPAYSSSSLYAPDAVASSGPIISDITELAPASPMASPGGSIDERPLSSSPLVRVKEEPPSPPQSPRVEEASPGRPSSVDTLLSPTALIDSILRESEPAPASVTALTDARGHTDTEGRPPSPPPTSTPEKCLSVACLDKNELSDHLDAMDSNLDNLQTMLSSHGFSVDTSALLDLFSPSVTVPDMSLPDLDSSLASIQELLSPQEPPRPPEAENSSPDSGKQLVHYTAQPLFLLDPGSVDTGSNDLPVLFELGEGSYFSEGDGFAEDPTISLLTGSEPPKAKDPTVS
Chain of ETV6 (P41212 whole entry): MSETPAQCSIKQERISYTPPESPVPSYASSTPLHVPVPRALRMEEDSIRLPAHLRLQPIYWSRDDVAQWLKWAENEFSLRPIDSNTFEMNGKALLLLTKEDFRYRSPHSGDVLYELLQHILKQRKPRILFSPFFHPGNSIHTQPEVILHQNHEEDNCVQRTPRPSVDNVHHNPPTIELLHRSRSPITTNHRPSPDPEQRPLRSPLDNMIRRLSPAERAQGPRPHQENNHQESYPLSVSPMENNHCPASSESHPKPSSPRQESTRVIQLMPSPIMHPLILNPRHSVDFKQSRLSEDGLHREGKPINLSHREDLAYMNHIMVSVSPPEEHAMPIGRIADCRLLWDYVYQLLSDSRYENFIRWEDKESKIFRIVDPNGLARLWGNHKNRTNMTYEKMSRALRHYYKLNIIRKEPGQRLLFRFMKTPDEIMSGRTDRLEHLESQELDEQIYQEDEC

On to AGCTTT, for which the binding signal was 1.08 fold enrichment (6-mer frequency, TF over GST control) in the test with FEV; 1.18 fold enrichment (6-mer frequency, TF over GST control) in the test with ETV5; 1.43 fold enrichment (6-mer frequency, TF over GST control) with HSF1; 1.03 fold enrichment (6-mer frequency, TF over GST control) in the test with SPIC; 1.15 fold enrichment (6-mer frequency, TF over GST control) with ELF4; 1.28 fold enrichment (6-mer frequency, TF over GST control) in the test with ELK4. In addition, the binding signal was 1.23 fold enrichment (6-mer frequency, TF over GST control) in the test with ETV2; 1.45 fold enrichment (6-mer frequency, TF over GST control) in the test with ELF3; 1.81 fold enrichment (6-mer frequency, TF over GST control) in the test with CRX; 1.1 fold enrichment (6-mer frequency, TF over GST control) with ETV1; 1.15 fold enrichment (6-mer frequency, TF over GST control) in the test with ERF; 1.2 fold enrichment (6-mer frequency, TF over GST control) with ETV3L. Further, the binding signal in the test with ETS2 is 1.19 fold enrichment (6-mer frequency, TF over GST control); with SPDEF, 1.12 fold enrichment (6-mer frequency, TF over GST control); in the test with ETV7 it was 1.25 fold enrichment (6-mer frequency, TF over GST control); in the test with ELF5, 1.04 fold enrichment (6-mer frequency, TF over GST control); with ETV3 it was 1.07 fold enrichment (6-mer frequency, TF over GST control); in the test with ETV6, 1.19 fold enrichment (6-mer frequency, TF over GST control).
